TRPM1 prom inh – MITF TRPM1 promoter inhibition in SK-MEL-5 cells | SK-MEL-5 TRPM1 promoter luciferase, 24 h | inhibition, % at 12.5 µM | 330,000 tested, 0.83% active;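 active = mean inhibition across replicates of 60% or more, whatever share of single replicates reaches that level; inconclusive = some that reach 60%, reason not given; inactive = mean inhibition across replicates below 60%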
HIF-2a inh – inhibitors of HIF-2a | 360,000 tested, 0.72% active | inhibition, % at 18.8 µM | AID 624352 | 786-0 RCC cells HIF-2a reporter, luciferase luminescence, overnight;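 active = inhibition of the luminescence signal of 40% or more relative to plate controls, in a single-dose primary screen at 18.75 µM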
Peg3 promoter – reduces Peg3 promoter-driven luciferase expression in HeLa. HeLa PEG-Prom luciferase reporter, luminescence, overnight. inhibition, % at 20 µM. 360,000 tested, 1.7% active;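 active = inhibition of at least 50% at 20 µM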
CF NFkB inh – blocks PAF-induced NF-kB reporter in cystic fibrosis cells. KKLEB NF-kB-GFP reporter, GFP fluorescence overnight. inhibition, % at 5 µM. 360,000 tested, 0.86% active;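 active = at least 50% inhibition at 5 µM, scaled per plate between neutral and stimulator controls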;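 note: PAF is a Pseudomonas aeruginosa culture filtrate used as stimulus; plate controls were PAF-stimulated DMSO wells for no effect and unstimulated DMSO wells for full effect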
KKLEB tox – counter-screen for CF NF-kB inhibitors: cytotoxicity. KKLEB CF airway cells viability, ATPlite luminescence, overnight; active compounds read low; cells stimulated with P. aeruginosa culture filtrate. activity change (cytotoxicity), % at 5 µM. 360,000 tested, 0.36% active;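 active = corrected activity change at or below -50% at 5 µM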
Shn3 3UTR inh – inhibitors of Schnurri-3 3'UTR reporter in osteoblasts | Clone20 osteoblast Shn3 3'UTR firefly luciferase, 24 h | inhibition, % at 12.5 µM | 360,000 tested, 0.52% active | AID 588674;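 active = mean inhibition of at least 75% with every replicate also reaching 75%; inconclusive = mean inhibition at least 75% but some replicate below; inactive = mean inhibition below 75%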;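 note: 0% = median of neutral control wells and 100% = pilot-screen positive control compound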
Mdm2 MdmX conf – confirmation of inhibitors of human Mdm2/MdmX interaction, set 2; shares compounds with HIF-2a inh; SaOS-2 split-luciferase Mdm2/MdmX complementation, luminescence; inhibition, % at 8 µM; 740 tested, 99% active; AID 504601;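 active = mean inhibition of the luminescence signal across two replicates at or above 26 percent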
Target sequence (O15151 whole entry, looked up): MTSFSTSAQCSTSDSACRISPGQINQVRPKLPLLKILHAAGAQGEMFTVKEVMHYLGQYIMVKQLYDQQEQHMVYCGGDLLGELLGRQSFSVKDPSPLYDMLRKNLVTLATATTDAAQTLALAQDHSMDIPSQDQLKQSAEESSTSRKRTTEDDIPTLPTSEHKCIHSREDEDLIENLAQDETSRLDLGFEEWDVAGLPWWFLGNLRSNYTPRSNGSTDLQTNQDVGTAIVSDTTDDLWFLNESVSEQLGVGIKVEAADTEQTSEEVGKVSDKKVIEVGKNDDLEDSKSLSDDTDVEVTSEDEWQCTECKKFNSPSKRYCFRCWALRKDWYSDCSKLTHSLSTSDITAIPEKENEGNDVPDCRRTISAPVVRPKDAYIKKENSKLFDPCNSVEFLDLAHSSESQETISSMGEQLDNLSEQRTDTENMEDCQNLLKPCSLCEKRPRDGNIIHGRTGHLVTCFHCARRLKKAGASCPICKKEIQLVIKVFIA
Target sequence (Q00987 whole entry, looked up): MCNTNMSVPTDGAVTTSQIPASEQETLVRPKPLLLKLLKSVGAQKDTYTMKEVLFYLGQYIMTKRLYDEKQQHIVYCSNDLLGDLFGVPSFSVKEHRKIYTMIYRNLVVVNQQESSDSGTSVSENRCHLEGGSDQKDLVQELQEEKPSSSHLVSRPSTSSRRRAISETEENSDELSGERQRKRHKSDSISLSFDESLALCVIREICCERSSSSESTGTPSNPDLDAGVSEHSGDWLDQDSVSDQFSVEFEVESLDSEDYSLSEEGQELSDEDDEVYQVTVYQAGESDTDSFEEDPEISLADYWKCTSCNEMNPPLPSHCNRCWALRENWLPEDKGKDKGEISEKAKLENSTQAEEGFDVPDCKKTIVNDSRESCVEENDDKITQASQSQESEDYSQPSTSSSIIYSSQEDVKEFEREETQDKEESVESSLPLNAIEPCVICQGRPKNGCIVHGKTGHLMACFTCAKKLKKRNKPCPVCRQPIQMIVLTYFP
HIF-2a inh conf – HIF-2a inhibition, single concentration confirmation | shares compounds with HIF-2a inh | 786-0 RCC cells, HIF-2a luciferase reporter luminescence, overnight | inhibition, % at 18.8 µM | 1,800 tested, 56% active;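 active = mean inhibition across four replicates of at least 40 percent at the single tested concentration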
HIF-1a counter – HIF-1a inhibition counter-screen for HIF-2a hits | shares compounds with HIF-2a inh | MiaPaCa-2 HIF-1a luciferase reporter, desferoxamine, overnight | inhibition, % at 18.8 µM | 1,800 tested, 72% active;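 active = mean inhibition of the reporter signal across four replicates at the single tested dose of 50% or more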
* hit, by the source's call; ? = inconclusive; . = no result given. Sampled rows, rich in hits. Any-hit rate of the full collection: about 2.7%.

SMILES | TRPM1 prom inh | HIF-2a inh | Peg3 promoter | CF NFkB inh | KKLEB tox | Shn3 3UTR inh | HIF-2a inh conf | HIF-1a counter | others
CC(C)[C@H](NC(=O)OC(C)(C)C)c1cc(C(=O)N2CCOCC2)c(N)s1 | . | 0 | . | . | . | . | . | .
COC(=O)[C@]12CCCCC=C1N(CCc1ccc(OC)c(OC)c1)C(=O)[C@H](CC(=O)N1CCOCC1)C2 | . | 7 | . | . | . | . | . | .
CN(C)CCCN1C(=O)c2cccc3cccc(c23)C1=O | 9 | 24 | 27 | -72 | 13 | -26 | . | .
CC(C)[C@H](N)C(=O)N[C@H]1CCC2C3CC=C4C[C@@H](O)CC[C@]4(C)C3CC[C@@]21C (stereo partly specified) | . | 55* | 92* | 8 | -72* | 20 | 2 | 90*
COc1ccc(NC(=O)C2(C)CCN2CC2CCCCC2)cc1OC (stereo unspecified) | . | -1 | -2 | -10 | 13 | 2 | . | .
CC(C)(C)OC(=O)N1Cc2ccccc2C[C@H]1C(=O)NCC(=O)Nc1ccc2c(c1)OCCO2 | -5 | 47* | 40 | -5 | 0 | 31 | 58* | 81*
O=C(Nc1ccc(Cl)c(Cl)c1)N[C@@H]1CC[C@@H](CCn2cc(C3CCCCC3)nn2)O[C@@H]1CO | . | 1 | . | . | . | . | . | .
CCC1Nc2ncnc(N3CCc4ccccc4C3)c2N(Cc2ccc(Cl)cc2)C1=O (stereo unspecified) | 12 | 24 | 48 | 40 | -10 | -17 | . | .
COc1cc(C(=O)C(=O)N2CCN(c3ccccc3)CC2)cc2ccccc12 | . | -59 | . | . | . | . | . | .
COc1cc(OC)nc(Nc2nc(C(N)Cc3ccc(C(F)(F)F)cc3)cs2)n1 (stereo unspecified) | . | 70* | 115* | 12 | -21 | 75 | -2 | 105*
Cc1nc(/C(=N/O)C(N)=O)cs1 | -11 | 45* | 11 | -17 | -11 | -6 | -11 | -5
Cc1[nH]c2ccccc2c1C(=O)C(=O)NCc1nnnn1-c1ccc(F)cc1 | . | 13 | 18 | -8 | 3 | 0 | . | .
CCOC(=O)c1ccc(-c2ccc(N3C(c4cccc(OC)c4)=Cc4ccc(F)cc4C3CC(C)=O)cc2)cc1F (stereo unspecified) | . | 65* | . | . | . | . | 26 | 27
CCOC(=O)C1=C(O)/C(=C/c2cn(CC(=O)NCC3CCCO3)c3ccccc23)SC1=Nc1ccc(C)cc1 (stereo unspecified) | 88* | -19 | 59* | 58* | -56* | 69 | . | . | Mdm2 MdmX conf=86*
CCc1nc2ccc(C(=O)N(C)CCCN(C)C)cn2c1N(C=O)CCC(C)C | . | 12 | 2 | 17 | 1 | 11 | . | .
CCOC(=O)[C@]12CCC=C1N(Cc1ccccc1)C(=O)[C@H](CC(=O)N1CCOCC1)C2 | . | 18 | . | . | . | . | . | .
COc1cc(OC)c(C(=O)/C=C/c2ccc(OCc3ccccc3)c(OC)c2)c(OC)c1 | 4 | 46* | 48 | -1 | 15 | 6 | 32 | 39
CC(C)c1cccc(O)c(=O)c1 | . | 5 | 48 | 17 | -4 | 24 | . | . | Mdm2 MdmX conf=97*
O=C1CCCC(=O)N1c1ccc(O)cc1 | 10 | -1 | -4 | -4 | -9 | 4 | . | .
O=C(COC(=O)c1ccccc1C(=O)c1ccc(Cl)c([N+](=O)[O-])c1)NC1CC1 | 81* | 84* | 99* | 105* | -66* | 70 | 30 | 101* | Mdm2 MdmX conf=103*
COc1ccccc1N(C)S(=O)(=O)c1ccc(C(=O)Nc2ncc(C)s2)cc1 | 6 | -2 | 29 | 3 | 11 | 18 | . | .
CN1CCN(CCOC2Cc3ccccc3Sc3ccc(Cl)cc32)CC1 (stereo unspecified) | -8 | 11 | 36 | 17 | -10 | 17 | . | .
COc1cc(CNC2CCCC2)cc(Cl)c1OCc1ccccc1Cl | 82* | 82* | 94* | 11 | -23 | 34 | 7 | 107*
CC(C)(C)c1ccc(Oc2ccc(NC(=O)c3ccco3)cn2)cc1 | 13 | 75* | 7 | 1 | -12 | 76 | 26 | 40
Cn1nnnc1Sc1ncnc2scc(-c3ccccc3Br)c12 | 58 | 49* | 79* | 50 | -19 | -4 | 25 | 75*
SMILES | TRPM1 prom inh | HIF-2a inh | Peg3 promoter | CF NFkB inh | KKLEB tox | Shn3 3UTR inh | HIF-2a inh conf | HIF-1a counter | others
O=C(CN(c1cccc(C(F)(F)F)c1)S(=O)(=O)c1ccc(Cl)c([N+](=O)[O-])c1)NCc1ccccc1Cl | 55 | 70* | 101* | -10 | -2 | 30 | 22 | 104*
O=C(CSc1ccccn1)Nc1nc2ccccc2s1 | -39 | -178 | -161 | -18 | 5 | -14 | . | .
Nc1[nH]c(C(=O)c2ccccc2)c(-c2ccc(Cl)c(F)c2)c1C(=O)NCCc1c[nH]c2ccccc12 | . | -102 | . | . | . | . | . | .
COc1ccc(Nc2sc(C(=O)c3ccc(Cl)cc3)c(N)c2C(=O)Nc2ccccc2OC)cc1 | 18 | -18 | 26 | 40 | -35 | 13 | . | .
NCCCCCc1nnc(SCc2ccccc2Cl)o1 | 25 | 68* | 13 | -20 | -1 | 26 | 83* | 68*
NS(=O)(=O)c1ccc(Oc2ccc(S(N)(=O)=O)cc2)cc1 | 9 | 11 | 8 | -13 | 2 | -16 | . | .
CC(C)NC(=O)N(C)C[C@H]1OCCCC[C@@H](C)Oc2ccc(N(C)C)cc2C(=O)N([C@H](C)CO)C[C@@H]1C | . | 10 | 10 | 6 | -19 | -12 | . | .
O=C(c1cc2ccccc2o1)N1CCN(Cc2nc3ccccc3s2)CC1 | . | -182 | -101 | -2 | 4 | -92 | . | .
N#CC(C#N)=C1C=CC=CN1/C(=C\c1ccccc1Cl)C(=O)c1ccccc1 | 77* | 97* | 108* | 81* | -58* | 87* | 88* | 94*
COc1ccc(OC)c2sc(NC(=O)CCS(=O)(=O)c3ccccc3)nc12 | . | 90* | 44 | 50 | -55* | 17 | -31 | 56*
O=C(COC(=O)c1nc(Cl)c(Cl)c(Cl)c1Cl)NCc1ccccc1 | 50 | 70* | 92* | 31 | 3 | 0 | 18 | -19
O=C(Nc1cc(Cl)cc2c1-c1ccc(Cl)cc1C2O)C(Cl)Cl (stereo unspecified) | 0 | 45* | 95* | -63 | 8 | 49 | -79 | 72*
COC(=O)C1=CN(c2ccc(OC)cc2OC)C(N)=C(C#N)C1c1ccccc1F (stereo unspecified) | . | -10 | . | . | . | . | . | .

Screening data: PubChem BioAssay, several laboratories
